From PubChem BioAssay
Pf growth 48h: Primary qHTS for delayed death inhibitors of the malarial parasite plastid, 48 hour incubation. P. falciparum luciferase growth in erythrocytes, 48 h. Potency, µM (series often up to 28.7 µM), for the others: at the highest dose activity change, negative = inhibition, usual class: inhibitors. 310,000 compounds, 5.9% hits. AID 504832, 2011; further: potency means the concentration at half of the fitted maximal effect; on the % scale 0 is the no-effect control and ±100 the full control effect
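Erythrocytes infected with P. falciparum carrying an integrated firefly luciferase reporter (2% hematocrit, 0.1% parasitemia final) were exposed to compounds in RPMI 1640 with 0.5% Albumax at 37 C, 5% CO2. Growth inhibition was scored as reduced luminescence.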
NS1 inh: qHTS Assay for Inhibitors of Influenza NS1 Protein Function | 270,000 compounds, 0.4% hits | Potency, µM (titrated, usually from 46.1 µM), for the others: at the top dose activity, positive = more growth | AID 2326, 2010; calls by dose curve; further: potency means the concentration at half of the fitted maximal effect; actives are rising curves; nearly all actives have a fitted effect of over 50% in size
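OD600 was taken as the measure of yeast growth restored by compound in an NS1-expressing S. cerevisiae strain. Cells had been washed out of glucose medium and diluted 1:100 into galactose -URA medium, pH 6.0.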
Shiga toxin inh: A qHTS for Small Molecule Inhibitors of Shiga Toxin. Vero cells, Shiga toxin protein synthesis inhibition reporter. inhibition, % at 38.7 µM. 290,000 compounds, 9.2% hits. AID 2315, 2010; in the data active means inhibition mostly above about 28%, no sharp cut-off; inactive means mostly below about 43%; further: 0% is about no effect
Cycloheximide cs: Cycloheximide Counterscreen for Small Molecule Inhibitors of Shiga Toxin; 300,000 compounds, 12% hits; AID 2314, 2010; cell reporter, cycloheximide protein synthesis inhibition counterscreen; max response, %; in the data active means max response mostly above about 13%, no sharp cut-off; inactive means mostly below about 14%; further: read at 38.3 µM for the half of the compounds with a filed dose; 0% is about no effect
FBPA Giardia inh: qHTS Assay for Inhibitors of Fructose-1,6-bisphosphate Aldolase from Giardia Lamblia; A8B2U2; purified Giardia FBPA; Potency, µM (top dose mostly 59.6 µM), for inactives: top-dose activity, negative = inhibition, actives largely listed as inhibitors; 290,000 compounds, 0.71% hits; AID 2451, 2010; further: potency means the concentration at half of the fitted maximal effect; on the % scale 0 is the no-effect control and ±100 the full control effect; nearly all actives have a fitted effect of over 55% in size
Target sequence (A8B2U2 whole entry, looked up): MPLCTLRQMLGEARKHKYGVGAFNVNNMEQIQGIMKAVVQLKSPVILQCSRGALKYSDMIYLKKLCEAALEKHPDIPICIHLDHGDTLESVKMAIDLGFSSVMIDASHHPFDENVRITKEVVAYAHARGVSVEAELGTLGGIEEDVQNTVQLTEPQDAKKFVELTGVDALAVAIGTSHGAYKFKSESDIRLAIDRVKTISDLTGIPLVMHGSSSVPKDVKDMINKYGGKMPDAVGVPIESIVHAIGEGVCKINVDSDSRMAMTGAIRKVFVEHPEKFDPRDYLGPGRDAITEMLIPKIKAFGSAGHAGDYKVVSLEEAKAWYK
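40 nM FBPA preincubated 10 min at RT with compound (up to 57.5 uM final), then substrate plus GAPDH/TPI/NAD/arsenate coupling and diaphorase/resazurin added. Fluorescence read after 20 min at RT, 525/598 nm.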
Pf growth 96h: Primary qHTS for delayed death inhibitors of the malarial parasite plastid, 96 hour incubation. P. falciparum luciferase reporter growth, 96 h. Potency, µM (doses to about 28.7 µM), without a hit: at the highest dose activity change, negative = inhibition, most hits filed as inhibitors. 320,000 compounds, 6.9% hits. AID 504834, 2011; further: potency means the concentration at half of the fitted maximal effect; on the % scale 0 is the no-effect control and ±100 the full control effect
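Two-generation exposure (96 h) targets delayed-death phenotype. Reporter parasites carrying integrated firefly luciferase, in red cells at 2% hematocrit and 0.05% parasitemia final, kept at 37 C, 5% CO2; luminescence loss indicates inhibition.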
Active calls of the source: *; [ ] = dose if it differs, or a comment. Compounds with a hit are over-represented: about 21% of the library has one in this group of screens. Unless noted, the call rests on the fitted dose curve; in most records, active means well fitted curve in the direction sought with a large enough effect; inconclusive means small, poorly fitted or top-dose-only effect, or another doubt; inactive means no such curve, though single readings can be large; an effect the other way counts as inactive or inconclusive.

`C=CC[C@@H]1C=C[C@@H](O/N=C\[C@@H](NS(=O)(=O)c2ccc(C)cc2)[C@H](C)/C=C\CC(=O)OC)[C@@H](CO)O1` gave FBPA Giardia inh -0.7%[12.9 µM].
CCOc1ccc(NC(=O)Nc2cccc(C)n2)cc1 was read as Pf growth 48h 77.3%, NS1 inh -6.7%, Shiga toxin inh 72.0*, Cycloheximide cs 27.6*, FBPA Giardia inh 3.1% and Pf growth 96h inconclusive.
Screening NC(=S)N/N=C/C=C/c1ccccc1 returned Pf growth 48h inconclusive, NS1 inh -22.3%, Shiga toxin inh -3.2, Cycloheximide cs 9.8, FBPA Giardia inh -25.5% and Pf growth 96h inconclusive.
COc1ccc([C@@H](C)NC(=O)CCc2nnc(-c3cc(C)on3)o2)cc1 was read as Pf growth 48h 18.9%, NS1 inh 0.5%, Shiga toxin inh -7.3, Cycloheximide cs 2.4, FBPA Giardia inh 1.6% and Pf growth 96h 2.94µM*.
`CC1CC(C)CN(C(=O)CNC(=O)c2ccc3ccccc3c2)C1` (stereo unspecified) gave Pf growth 48h -7.6%, NS1 inh 0.0%, Shiga toxin inh 12.6, Cycloheximide cs 18.5*, FBPA Giardia inh 4.1% and Pf growth 96h -8.3%.
For Cc1cccc(NC(=O)NC2CCCc3ccccc32)c1 (stereo unspecified) the results were Pf growth 48h -14.6%, NS1 inh -14.7%, Shiga toxin inh 14.2, Cycloheximide cs 7.3, FBPA Giardia inh -9.6% and Pf growth 96h 36.6%.
For Fc1ccc2nc(C3CCN(Cc4nc(CC5CC5)no4)CC3)[nH]c2c1 the results were Pf growth 48h inconclusive, NS1 inh -0.6%, Shiga toxin inh 8.4, Cycloheximide cs 15.2*, FBPA Giardia inh 5.6% and Pf growth 96h 21.9%.
`Cc1noc(NS(=O)(=O)c2ccc(NC(=O)C(CC(C)C)N3C(=O)c4ccccc4C3=O)cc2)c1C` (stereo unspecified) gave Pf growth 48h 6.7%, NS1 inh 0.1%, Shiga toxin inh 25.3, Cycloheximide cs -2.2, FBPA Giardia inh 17.6% and Pf growth 96h 31.8%.
Screening CC(CN)(NS(=O)(=O)c1ccccc1)c1ccccc1 (stereo unspecified) returned Pf growth 48h 39.9%, NS1 inh 13.2%, Shiga toxin inh -10.5, Cycloheximide cs -4.0, FBPA Giardia inh -3.6% and Pf growth 96h inconclusive.
For CN(C)CCN(C(=O)c1ccc2ccccc2c1)c1nc2ccc(Br)cc2s1 the results were Pf growth 48h -9.8%, NS1 inh -68.4%, Shiga toxin inh 44.0, Cycloheximide cs 16.4* and Pf growth 96h inconclusive.
Oc1ccc(/C(Cc2ccc3ccccc3n2)=N\Nc2ccccc2)c(O)c1 was read as Pf growth 48h inconclusive, Shiga toxin inh 69.2*, Cycloheximide cs 34.5*, FBPA Giardia inh inconclusive and Pf growth 96h inconclusive.
For CCOC(=O)c1[nH]c(C)c(CCC(=O)O)c1C the results were Pf growth 48h 15.5%, NS1 inh 9.5%, Shiga toxin inh -22.4, Cycloheximide cs 0.7, FBPA Giardia inh -4.1% and Pf growth 96h -28.3%.
`CCOC(=O)N1CCC(NC(=O)c2ccc3c(c2)N(Cc2ccc(C)cc2)CCS3)CC1` gave Pf growth 48h inconclusive, NS1 inh -0.3%, Shiga toxin inh 6.1, Cycloheximide cs -3.4, FBPA Giardia inh -3.2% and Pf growth 96h inconclusive.
Screening Cc1cc(-c2nnc(CCC(=O)N(C)Cc3cccc4ccccc34)o2)no1 returned Pf growth 48h -14.9%, NS1 inh -2.8%, Shiga toxin inh 62.6*, Cycloheximide cs 19.6*, FBPA Giardia inh -4.2% and Pf growth 96h inconclusive.
`COc1cccc(-c2cc(C(=O)NCc3ccc(Cl)cc3)no2)c1` gave Pf growth 48h 14.8%, NS1 inh -4.4%, Shiga toxin inh -5.0, Cycloheximide cs 1.4, FBPA Giardia inh 4.6% and Pf growth 96h -53.3%.
For Nc1nc(NC2CC2)c2ncn([C@H]3C=C[C@@H](CO)C3)c2n1 the results were Pf growth 48h 60.5% and Pf growth 96h 45.1%.
C=CCOc1ccc(/C=C/C(=O)OCC(=O)NCc2cccs2)cc1 was read as Pf growth 48h 33.8% and Pf growth 96h 40.2%.
Screening O=C(NNC(=S)NCc1ccccc1)c1ccc2c(c1)OCO2 returned Pf growth 48h 24.7%, NS1 inh 2.0%, Shiga toxin inh 14.3, Cycloheximide cs 7.1, FBPA Giardia inh 6.7% and Pf growth 96h 4.4%.
For O=C(COC(=O)Cc1ccc(-c2ccccc2)cc1)NCc1ccc(F)cc1 the results were Pf growth 48h 15.9%, NS1 inh 0.2%, Shiga toxin inh 11.0, Cycloheximide cs 14.6*, FBPA Giardia inh -0.3% and Pf growth 96h -16.1%.
O=C(O)C(=O)/C(=C\c1ccc(Cl)cc1)c1ccc2ccccc2n1 was read as Pf growth 48h 377.7%, Shiga toxin inh 166.4*, Cycloheximide cs 30.1*, FBPA Giardia inh -8.6% and Pf growth 96h inactive.
`CN=C1SC(CC(=O)Nc2ccccc2F)C(=O)N1C` (stereo unspecified) gave Pf growth 48h 16.0%, NS1 inh -10.3%, Shiga toxin inh 7.5, Cycloheximide cs 2.4, FBPA Giardia inh 5.1% and Pf growth 96h 10.1%.
O=C1OCc2cc(NC(=O)C34CC5CC(CC(C5)C3)C4)ccc21 was read as Pf growth 48h 17.4%, NS1 inh -9.3%, Shiga toxin inh 19.2, Cycloheximide cs 10.0, FBPA Giardia inh -6.2% and Pf growth 96h inconclusive.
`Cc1ccc(/C=C/C(=O)N2CCCC(C)C2)cc1` (stereo unspecified) gave Pf growth 48h 234.7%, NS1 inh -3.5%, Shiga toxin inh active, Cycloheximide cs 63.8*, FBPA Giardia inh -3.7% and Pf growth 96h 2.4%.
`Cc1cc(NCCC(C)C)n2nc(C)c(-c3ccccc3)c2n1` gave Pf growth 48h 9.28µM*, NS1 inh -17.3%, Shiga toxin inh 37.3, Cycloheximide cs 15.9 and FBPA Giardia inh -4.7%.
Screening O=c1cc(N2CCNCC2)oc2c(-c3ccccc3)cccc12 returned Shiga toxin inh -7.3, Cycloheximide cs 0.1 and FBPA Giardia inh 1.1%.
For O=[N+]([O-])c1ccc(C[n+]2cc(-c3ccc(Cl)c(Cl)c3)n3c2CCCCC3)cc1 the results were Pf growth 48h inconclusive, NS1 inh 0.1%, Shiga toxin inh 20.9, Cycloheximide cs -1.8, FBPA Giardia inh 5.0% and Pf growth 96h inconclusive.
Screening Cc1ccc(C2=NNC(C(O)C(O)C(O)C(C)O)S2)cc1 (stereo unspecified) returned NS1 inh 5.0%, Shiga toxin inh 106.9*, Cycloheximide cs 32.0*, FBPA Giardia inh -2.4% and Pf growth 96h 90.5%.
Screening Nc1nc(-c2ccccc2)cc(-c2ccccc2O)n1 returned Pf growth 48h 20.1%, NS1 inh -38.7%, Shiga toxin inh 15.9, Cycloheximide cs 9.2, FBPA Giardia inh -0.4% and Pf growth 96h inconclusive.
Screening CSc1cccc(NC(=O)CCc2ccccc2)c1 returned Pf growth 48h 9.6%, Shiga toxin inh 50.1*, Cycloheximide cs 18.3*, FBPA Giardia inh -5.7% and Pf growth 96h 27.3%.
